Among the data in PubChem BioAssay (NCATS) are Potency and activity change, negative = inhibition values, retold here.

Results filed as inconclusive are left out. Values without a mark were called inactive. Calls of active or inactive are those of the source. The call rests on the fitted dose curve.
Potency means the concentration at half of the fitted maximal effect.

The test deals with Cytochrome P450 1A2 (Homo sapiens) (UniProt P05177). The experiment in a line: p450-cyp1a2 (AID 410).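 On activity change, negative = inhibition: -100% = full effect of reference inhibitor.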 The conditions noted are these: recombinant CYP1A2, luciferin-ME demethylation, luminescence; series mostly up to 11.4 µM. On the procedure: The P450 gene superfamily is involved in metabolism and the clearance of xenobiotics. This assay used human CYP1A2 to measure the demethylation of luciferin 6' methyl ether (Luciferin-ME; Promega-Glo) to luciferin. The luciferin is then measured by luminescence after the addition of a luciferase detection regeant. Luciferin-ME concentration in the assay was equal to its Km for CYP1A2.
Sequence of Cytochrome P450 1A2 (Homo sapiens) (P05177 whole entry, looked up): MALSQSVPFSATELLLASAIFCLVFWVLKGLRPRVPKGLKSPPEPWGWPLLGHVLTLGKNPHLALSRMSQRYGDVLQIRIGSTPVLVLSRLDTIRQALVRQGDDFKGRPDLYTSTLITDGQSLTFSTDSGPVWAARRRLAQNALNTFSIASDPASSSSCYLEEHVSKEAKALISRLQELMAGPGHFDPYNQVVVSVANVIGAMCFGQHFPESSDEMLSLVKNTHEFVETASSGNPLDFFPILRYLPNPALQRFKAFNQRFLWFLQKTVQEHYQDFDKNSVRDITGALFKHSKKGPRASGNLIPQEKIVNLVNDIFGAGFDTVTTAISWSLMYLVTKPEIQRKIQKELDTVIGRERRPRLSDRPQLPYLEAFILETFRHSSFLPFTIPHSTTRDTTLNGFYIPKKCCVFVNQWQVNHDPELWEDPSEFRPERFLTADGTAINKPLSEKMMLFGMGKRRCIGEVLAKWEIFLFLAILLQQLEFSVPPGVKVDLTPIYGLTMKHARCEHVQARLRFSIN
NCGC Assay Protocol Summary:
Two uL of enzyme and substrate mix (final concentrations: 20nM CYP1A2, 100uM Luciferin-ME, 100mM KPO4) were dispensed into a white, solid bottom 1536-well microtiter plate. 23nL of compound was transferred by a pin tool. The plate was incubated at room temperature for 10 min. Two uL of an NADPH regeneration solution (Promega supplied reagent) was dispensed and the reaction was allowed to continue for 60 min at room temperature. Then the reaction was stopped by reconstituted detection reagent. After another 20 min of incubation the plate was read on the ViewLux (Perkin Elmer) at 60 sec exposure and 2x2 binning. This protocol was carried out with Promega-Glo reagents and further information can be found at http://www.promega.com/tbs/tb325/tb325.pdf. Data were normalized to the to AC100 inhibition (57 uM furafylline).
In the case of `COCCn1c(=O)c(-c2ccc(OC)cc2)nc2cnc(OC)nc21`, the Potency was 3160 nM (active).
Take `Cn1ncc2c(Cl)ncnc21`: the Potency entry was “inactive”.
The same measure, in the same setting: the result for `Nc1nc(Cl)nc2c1ncn2[C@@H]1O[C@@H](COP(=O)(O)OP(=O)(O)OP(=O)(O)O)[C@@H](O)[C@H]1O` reads “inactive”.
`C[N+]1(CCCC[N+]2(C)CCCCCCC2)CCCCCCC1`: the activity change, negative = inhibition was -10.4% [at 2.29 µM].
As to `C[C@@H](CNC(N)=O)NC(N)=O`, the Potency result was “inactive”.
Turning to `CC(C)(C)NCC[C@@H](O)c1cc(C(F)(F)F)nc2c(C(F)(F)F)cccc12`, the activity change, negative = inhibition was -9.9% [at 2.29 µM].
With `CN1CCN(c2ccncc2S(=O)(=O)N2CCN(C)CC2)CC1`, the activity change, negative = inhibition is -7.4% [at 2.29 µM].
Still for that read-out and setting: the result for `COC(=O)CCCC(=O)O` reads -7.3% [at 2.29 µM].
`c1ccc2c(CC3NCCN3)cccc2c1`: the Potency entry was “inactive”.
As to `N[C@@H](Cc1cccc([N+](=O)[O-])c1)C(=O)O`, the Potency entry was “inactive”.
Same read-out and setting: for `CC[N+](C)(CC)CCN1C(=O)c2ccccc2S1(=O)=O` the value was “inactive”.
Regarding `CCC1=C(C[C@H]2NCCc3ccccc32)C[C@@H]2c3cc(OC)c(OC)cc3CCN2C1`, the Potency entry was “inactive”.
As to `COc1ccc2c3c(ccc2c1)N[C@H](C(=O)O)CC3`, the Potency is 501 nM (active).
In the case of `Cn1c(Sc2ccc(-c3cccnc3)n2C)ccc1-c1cccnc1`, the Potency is 398 nM (active).
In the case of `CC(C)=NNc1ncnc2nc[nH]c12`, the Potency was 794 nM (active).
Turning to `Clc1ccccc1NN(Cc1ccccn1)c1ccccc1Cl`, the activity change, negative = inhibition was -22.4% [at 2.29 µM].
On to `S=C1SCN(C2CCCCCCCCCCC2)CN1C1CCCCCCCCCCC1`, for which the activity change, negative = inhibition was -14.7% [at 2.29 µM].
Consider `Br/C(=N\Nc1nn[nH]n1)c1ccncc1`, for which the Potency result was “inactive”.
With `Cc1cc(Cl)nc(NC(=O)CSc2ccc(Cl)cc2)n1`, the Potency is 5010 nM (active).
Consider `O=C1c2ccccc2C(=O)N1C[C@]1(C(=O)O)NCCS1(=O)=O`, for which the activity change, negative = inhibition is -5.5% [at 2.29 µM].
As for `COc1nc(N)nc2c1ncn2[C@@H]1C[C@H](O)[C@@H](CO)O1`, the Potency result is “inactive”.
As to `CC(C)Cn1cnc2c(Sc3c([N+](=O)[O-])ncn3C)nc(N)nc21`, the activity change, negative = inhibition is 8.1% [at 2.29 µM].
In the case of `Cc1cc2c(cc1C)NC1=C(N2)O[C@H](c2c[nH]c3ccc(COc4ccccc4)cc23)C1=O`, the Potency was 2510 nM (active).
For the compound `N[C@@H](CSCc1ccccc1)C(=O)O`, the Potency result is “inactive”.
Same read-out and setting: for `Nc1cc2c(nc3c4ccccc4c(N)cc3[n+]2-c2cccc3ccccc23)c2ccccc12` (tested in a mixture with another compound) the value was 1260 nM (active); for `O=S(=O)(NCCNC/C=C\c1ccc(Br)cc1)c1cccc2cnccc12`, 2000 nM (active); for `N[C@@H](CC1=CS(=O)(=O)c2ccc(Cl)cc21)C(=O)O`, 398 nM (active).
For `O=C1OC(=O)[C@@H]2[C@@H]1[C@@H]1CC[C@H]2O1`, the Potency result is “inactive”.
`O=C(O)c1cc(N=Nc2ccc([N+](=O)[O-])cc2)ccc1O`: the activity change, negative = inhibition was -15.3% [at 2.29 µM].
For the compound `Cc1ccc(Nc2nnc(-c3ccc4c(c3)OCO4)o2)c(C)c1`, the Potency is 2510 nM (active).
For `OC[C@@H]1O[C@H](n2cnc3c(/C=C(\O)c4ccccc4)ncnc32)[C@H](O)[C@@H]1O`, the Potency was 501 nM (active).
As for `Cc1cc(Cc2c(C)c(C)c(Cc3cc(C)cc(C(C)(C)C)c3O)c(C)c2C)c(O)c(C(C)(C)C)c1`, the activity change, negative = inhibition was 5% [at 2.29 µM].
`CC(C)(C)c1ccc(NS(=O)(=O)c2ccc(N)cc2)cc1`: the Potency was 3160 nM (active).
`Cc1c(C)c(C)c(CC2(C)CSC2)c(CC2(C)CSC2)c1C`: the Potency entry is “inactive”.
As to `S=C(Nc1ccc2c(c1)Cc1ccccc1-2)Nc1ccc2c(c1)Cc1ccccc1-2`, the Potency is 200 nM (active).
Take `O=C(Nc1ccc2c(c1)Cc1ccccc1-2)[C@@H]1[C@H](C(=O)O)[C@]2(Cl)C(Cl)=C(Cl)[C@@]1(Cl)C2(Cl)Cl`: the Potency is 3160 nM (active).
`O=S(=O)(O)c1ccc(-c2nnc(-c3ccccn3)nc2-c2ccc(S(=O)(=O)O)o2)o1`: the Potency result was “inactive”.
Take `OC[C@@H]1O[C@H](O)[C@@H](Cl)[C@H](O)[C@@H]1O`: the Potency entry was “inactive”.
Regarding `COc1cccc2c1[C@H](CO)N1[C@H](C#N)[C@@H]3C[C@H](C(=O)O)[C@@H]([C@@H]1C2)N3C`, the activity change, negative = inhibition is -21% [at 2.29 µM].
`CN1CCN(c2ncc3nc(-c4cccs4)c(=O)n(C[C@H]4CCCO4)c3n2)CC1`: the Potency was 12600 nM (active).
